We go through 18 compounds from PubChem BioAssay (NCI).

Among the test systems are T-47D breast; MDA-MB-435 melanoma; SW-620 colon; MCF7 breast; HCT-116 colon; HCC-2998 colon; KM12 colon.
Experiment in all cases: NCI-60 one-dose screen, 48 h (100 = growth as untreated, 0 = no growth, -100 = all killed)
Details in all cases: 10 µM unless noted

About 83,000 compounds went through this panel and 20% of them were active in at least one assay; those are over-represented in the sample as a whole.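 Activity criterion: percent growth below 10, measured after cells in 96-well plates were exposed to a single compound concentration for 48 hours.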 A number with no mark means an inactive call. Activity calls are given as the source filed them.

`COc1ccc2c(c1)c(-c1noc(-c3cn(C)c4ncc(F)cc34)n1)cn2C`: the growth in the assay on T-47D breast was 76.8%; in the assay with MDA-MB-435 melanoma it was 77.1%; in the assay with SW-620 colon it was 82%; in the assay with MCF7 breast, 54.6%; in the assay with HCT-116 colon it was 80.7%; in the assay on HCC-2998 colon it was 90%. Besides, the growth in the assay on KM12 colon is 87.8%.
Regarding `COc1ccc(C=C2c3ccccc3-c3ccccc32)cc1`, the growth was 46.6% in the assay with T-47D breast; -10.4% (active) in the assay on MDA-MB-435 melanoma; 13% in the assay on MCF7 breast; 16.9% in the assay with HCT-116 colon; 73.6% in the assay on HCC-2998 colon; 24.8% in the assay with KM12 colon.
As to `C[N+](C)(C)c1ncnc2[n-]cnc12`, the growth in the assay with T-47D breast is 84%; with MDA-MB-435 melanoma, 104%; in the assay on SW-620 colon, 96.1%; with MCF7 breast, 89.8%; in the assay with HCT-116 colon, 105%; with KM12 colon, 93.6%.
For `Cc1nc(Cl)c2c(n1)N(C)c1ccc(Cl)cc1C(C)C2` (centres undefined), the growth in the assay with T-47D breast was 71%; in the assay with MDA-MB-435 melanoma it was 85.9%; in the assay with SW-620 colon, 86.5%; with MCF7 breast it was 95.6%; in the assay on HCT-116 colon, 80.1%; with HCC-2998 colon it was 98.6%. In the assay on KM12 colon, the growth was 92.4%.
Turning to `Oc1ccc(N=Nc2nccs2)c(O)c1`, the growth in the assay with T-47D breast is 58.1%; with MDA-MB-435 melanoma, 64.4%; in the assay with MCF7 breast, 57.1%; in the assay with HCT-116 colon, 5.98% (active); in the assay on HCC-2998 colon it was 73.4%; with KM12 colon, 51.7%.
Regarding `CSc1nc(N)c(N=Nc2ccc(S(=O)(=O)Nc3nnc(C)s3)cc2)c(=O)[nH]1`, the growth with T-47D breast is 112%; in the assay on MDA-MB-435 melanoma, 128%; in the assay with SW-620 colon it was 93.4%; in the assay on MCF7 breast, 100%; in the assay with HCT-116 colon, 109%; with HCC-2998 colon, 117%. Moreover, in the assay with KM12 colon, the growth was 98.6%.
For `c1ccc(-c2n[nH]c(-c3ccccn3)n2)nc1`, the growth in the assay with T-47D breast was 95.8%; in the assay with MDA-MB-435 melanoma it was 106%; in the assay on SW-620 colon, 117%; with MCF7 breast, 93.5%; with HCT-116 colon, 110%; in the assay with HCC-2998 colon, 108%. Also, the growth in the assay on KM12 colon was 128%.
`COC(=O)[C@H](CC(C)C)NC(=O)NC(=O)NC(=O)CI`: the growth with T-47D breast is 17.3%; in the assay with MDA-MB-435 melanoma it was 72.7%; in the assay with SW-620 colon, -51.5% (active); with MCF7 breast, 33.2%; in the assay with HCT-116 colon, 50%; in the assay on HCC-2998 colon, 91.9%. The growth in the assay with KM12 colon was 94.1%.
In the case of `O=C(Nc1cc(-c2cccnc2)nc(NCCCN2CCOCC2)n1)c1cc(Br)cc(C(F)(F)F)c1`, the growth was 46.4% in the assay with T-47D breast; 9.55% (active) in the assay with MDA-MB-435 melanoma; 75.4% in the assay with SW-620 colon; 38.6% in the assay on MCF7 breast; 35.7% with HCT-116 colon; 80% with KM12 colon.
`O=C(CCCSc1nc(-c2ccccc2)cc(-c2ccccc2)n1)NO`: the growth in the assay on T-47D breast is -2.43% (active); in the assay with MDA-MB-435 melanoma, 12.3%; with SW-620 colon, 16%; with MCF7 breast, 9.38% (active); in the assay on HCT-116 colon, 9.52% (active); in the assay with HCC-2998 colon, 17.7%. The growth with KM12 colon was 14.4%.
On to `CCOC(=O)C(C(C)=O)c1nc2sc3cc(Cl)c(Cl)cc3n2c(=O)c1C#N` (centres undefined), for which the growth with T-47D breast is 78%; in the assay on MDA-MB-435 melanoma it was 106%; in the assay on MCF7 breast it was 65.4%; in the assay with HCT-116 colon it was 101%; with HCC-2998 colon, 106%; in the assay with KM12 colon, 98.6%.
With `O=C(N[C@@H]1CCCc2ccccc21)[C@H](CCC(=O)N1CCN(C2CCCCC2)CC1)N1C(=O)[C@@H](N2C(=O)OC[C@@H]2c2ccccc2)[C@H]1/C=C/c1ccccc1`, the growth in the assay with T-47D breast is 44.4%; with MDA-MB-435 melanoma it was 9.89% (active); in the assay with SW-620 colon it was 37.7%; in the assay on MCF7 breast it was 16.5%; in the assay with HCT-116 colon it was 23.8%; in the assay on HCC-2998 colon, 11.6%. Further, the growth in the assay on KM12 colon was 35.5%.
For the compound `Cc1ccc2c(n1)C(=O)C(Cl)=C(Nc1ccc(N3CCN(C)CC3)cc1)C2=O`, the growth was -61.1% (active) in the assay with T-47D breast; -99.1% (active) in the assay on MDA-MB-435 melanoma; -69.8% (active) with SW-620 colon; -61.9% (active) in the assay with MCF7 breast; -64.9% (active) in the assay with HCT-116 colon; 92.1% with KM12 colon.
Regarding `COc1ccc2c(c1)C(C)Cc1c(Cl)ncnc1N2C` (centres undefined), the growth with T-47D breast was 4.2% (active); with MDA-MB-435 melanoma, -25.2% (active); in the assay with SW-620 colon, 3.63% (active); in the assay with MCF7 breast, 1.16% (active); in the assay on HCT-116 colon it was 7.03% (active); in the assay with KM12 colon it was 4.12% (active).
Consider `Nc1nc(N)c2c(n1)NC(c1ccc(F)cc1)C1CCc3ccccc3C1=N2` (centres undefined), for which the growth with T-47D breast is 49.7%; with MDA-MB-435 melanoma it was 54.4%; in the assay with SW-620 colon, 67.3%; in the assay with MCF7 breast it was 26.9%; in the assay on HCT-116 colon it was 31.9%; in the assay on HCC-2998 colon, 71.2%. For the same compound, the growth in the assay with KM12 colon is 50.1%.
With `Cc1ccc(N)c(O)c1`, the growth is 94.1% with T-47D breast; 102% in the assay on MDA-MB-435 melanoma; 92.2% in the assay on SW-620 colon; 83.5% in the assay with MCF7 breast; 85.2% in the assay with HCT-116 colon; -4.78% (active) in the assay with HCC-2998 colon. Also, the growth in the assay on KM12 colon is 99.5%.
On to `COc1cc2c(c(OC)c1)C1c3cc(OC)ccc3NC(=O)N1CC2` (centres undefined), for which the growth was 88.7% in the assay with T-47D breast; 9.36% (active) in the assay with MDA-MB-435 melanoma; 49.4% in the assay with SW-620 colon; 58.3% with MCF7 breast; 65.2% in the assay with HCT-116 colon; 94% in the assay with HCC-2998 colon. Further, in the assay on KM12 colon, the growth is 49.4%.
As for `Oc1c(CNCCNCc2cc(Cl)cc(Cc3ccccc3)c2O)cc(Cl)cc1Cc1ccccc1`, the growth in the assay with T-47D breast is 26.1%; with MDA-MB-435 melanoma it was 22.8%; with SW-620 colon it was 29.6%; in the assay on MCF7 breast, 17.4%; in the assay with HCT-116 colon, 18.6%; in the assay with HCC-2998 colon it was 20.2%. For the same compound, the growth in the assay with KM12 colon was 20.5%.
